Our source for the cell viability values is the supplement of paper PMC11150407.

About 45 (2%) of roughly 3,000 compounds showed an effect of 50% or more. This is one part of a sample in which strong results are shown more often than they occur.

A word on the cell viability: it is a read-out of living cells in per cent, often relative to untreated cells.

The subject of this assay is MOLM1 and UCSD/AML1 (averaged). Put plainly: cell viability relative to DMSO control (POC); higher = less growth inhibition. Particulars: 1 µM; 72 h. On the procedure:
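Primary viability screen in the 3q26 EVI1-high AML cell lines MOLM1 and UCSD/AML1, compounds at 1 uM for 72 h. ATP CellTiter-Glo read-out given as percent viable over DMSO control (POC), averaged over duplicates. This mapping covers the TimTec NDL-3000 natural derivative library, whose compounds are identified by TimTec catalogue codes (ST...).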
As for `O=c1cc(C(Cl)(Cl)Cl)oc2ccccc12`, the cell viability amounted to 4.98%.
As to `COc1cc(OC)c(C(=O)/C=C/c2ccc(O)cc2)c(OC)c1`, the cell viability turned out to be 100%.
To `Cc1ccc(C(=O)N2N=C(c3c(-c4ccccc4)c4cc(Br)ccc4[nH]c3=O)CC2c2ccccc2)cc1` (stereo not drawn) belongs 100%; to `CN(C)c1ccc2cc3ccc(=[N+](C)C)cc-3oc2c1`, 3.15%.
In the case of `O=C(CCNc1n[nH]c(=O)[nH]c1=O)N/N=C/c1cccnc1` it was 93%.
In the case of `COc1cc(C(=O)Nc2ccc3ncn(C)c3c2)cc(OC)c1OC`, the cell viability was 93.9%.
To `COc1cc(C(=O)Nc2ccc3c(c2)ncn3C)cc(OC)c1OC` belongs 19%.
To `COc1ccc(NC(=O)CSc2nc3c(=O)[nH]cnc3n2-c2ccc(C)cc2)cc1OC` belongs 92.8%.
To `Cc1ccc2c(C)cc(=O)[nH]c2c1C` belongs 109%; to `COc1ccc(/C=C/C(=O)O)cc1COc1ccccc1`, 101%; to `COc1cc(C2C(C#N)=C(N)Oc3n[nH]c(-c4ccccc4)c32)cc(OC)c1OC` (stereo not drawn), 100%.
Turning to `O=C(O)c1cccc(Nc2nc(-c3ccc(Cl)cc3)nc3ccccc23)c1`, the cell viability was found to be 90%.
To `COc1ccc2c(c1)c(CC(=O)NCc1ccccn1)c(C)n2C(=O)c1ccc(Cl)cc1` belongs 84.5%; to `O=C(/C=C/c1cccc([N+](=O)[O-])c1)c1ccc2c(c1)OCO2`, 98.1%; to `COc1cc(OC)cc(C(=O)Nc2cc(OC)cc(S(=O)(=O)c3ccc(Cl)cc3)c2)c1`, 92.8%.
`Cc1ccc(NC(=O)CN2C(=O)S/C(=C/c3cc4c(cc3Cl)OCO4)C2=O)cc1`: the cell viability is 92%.
To `COC(=O)C1=C(C)NC2=C(C(=O)CC(c3ccc(OC)c(OC)c3)C2)C1c1cc(OC)c(OC)c(OC)c1` (stereo not drawn) belongs 101%; to `CC(C)c1ccc(/C=C/C(=O)N2CCC3(O)CCCCC3C2c2ccc(F)cc2)cc1` (stereo not drawn), 77.9%.
For `COc1cc(C(=O)NC2Cc3ccccc3NC2=O)cc(OC)c1OC` (stereo not drawn), the cell viability came out at 109%.
Turning to `Cc1ccc(C)c(-c2nc(CSc3nc4c(=O)[nH]cnc4n3C)c(C)o2)c1`, the cell viability was 103%.
To `CC(C)C(=O)NCC(=O)NCC(=O)O` belongs 98.8%; to `COC(=O)c1ccc2c(c1)C(=O)/C(=C/c1ccc(O)c(OC)c1)O2`, 84.6%.
To `COc1ccc2oc(C(Cl)(Cl)Cl)cc(=O)c2c1` belongs 3.78%.
To `N#CC1=C(N)Oc2cc(O)ccc2C1c1ccccc1` (stereo not drawn) belongs 104%.
As for `O=C(/C=C/c1ccc(Cl)cc1Cl)c1cccc2ccccc12`, the cell viability is 95.1%.
In the case of `Cc1ccc(N2C3=C(C(=O)CC(C)(C)C3)C(c3ccc(O)cc3)C3=C2CC(C)(C)CC3=O)cc1` it was 89.8%.
To `O=C(c1ccccc1)N1CCN(CC(O)Cn2c3ccccc3c3ccccc32)CC1` (stereo not drawn) belongs 99.4%; to `Cc1ccc2oc(-c3ccccc3C)cc(=O)c2c1`, 21.6%; to `COc1ccc(NC(=O)CSc2nc3c(=O)[nH]cnc3n2-c2ccc(C)cc2)c(OC)c1`, 102%.
To `CC(Cl)COC(=O)/C=C/c1ccc([N+](=O)[O-])cc1` (stereo not drawn) belongs 108%; to `N#CC1=C(N)Oc2cc(O)ccc2C1c1ccccc1F` (stereo not drawn), 13.8%.
For the molecule `COc1ccccc1CNC(=O)c1cc(OC)c(OC)c(OC)c1`, the cell viability was determined as 100%.
Regarding `CC1(C)C2CCC1(CS(=O)(=O)Nc1ccncc1)C(=O)C2` (stereo not drawn), the cell viability came to 106%.
For the molecule `CC1(C(=O)O)CCC2(C)CCC3(C)C(=CC(=O)C4C5(C)CCC(OC6OC(C(=O)O)C(O)C(O)C6OC6OC(C(=O)O)C(O)C(O)C6O)CC5CCC43C)C2C1.CC1(C(=O)O)CCC2(C)CCC3(C)C(=CC(=O)C4C5(C)CCC(OC6OC(C(=O)O)C(O)C(O)C6OC6OC(C(=O)O)C(O)C(O)C6O)CC5CCC43C)C2C1.CC1(C(=O)O)CCC2(C)CCC3(C)C(=CC(=O)C4C5(C)CCC(OC6OC(C(=O)O)C(O)C(O)C6OC6OC(C(=O)O)C(O)C(O)C6O)CC5CCC43C)C2C1.[Fe]` (stereo not drawn), the cell viability was 91.5%.
`O=C(CSc1nc2ccccc2c(=O)[nH]1)NCc1ccccc1Cl`: the cell viability was determined as 107%.
As to `COc1ccccc1NC(=O)c1ccc2c(c1)OCO2`, the cell viability was found to be 94.7%.
To `Cc1ccc2c(CN3CCN(C(=O)OC(C)(C)C)CC3)cc(=O)oc2c1` belongs 14.9%; to `O=C(/C=C/c1ccc2c(c1)OCO2)c1ccc2c(c1)OCCO2`, 104%.
To `Cc1ccc2c(O)c([N+](=O)[O-])c(=O)oc2c1` belongs 103%; to `CCOc1ccc2oc(=O)cc(CN3CCNCC3)c2c1`, 90.2%.
On to `COc1cc(C(=O)N2CCN(c3cccc(C)c3C)CC2)cc(OC)c1OC`, for which the cell viability was found to be 12.5%.
To `Cn1c(SCc2ccc(Cl)cc2)nc2c(=O)[nH]cnc21` belongs 90%; to `COc1ccc(C(=O)Nc2ccc3ncn(C)c3c2)cc1OC`, 101%.
To `CCN(CC)c1ccc2cc(-c3ccc(OC)cc3)c(=O)oc2c1` belongs 88.7%; to `Cc1ccc(-n2c(SCC(=O)Nc3ccccc3C(F)(F)F)nc3c(=O)[nH]cnc32)cc1`, 108%.
On to `COc1ccc(-c2nnc(SCc3nc4ccccc4[nH]3)o2)cc1OC`, for which the cell viability is 95.3%.
In the case of `COc1cc(C(=O)Nc2ccc(C(=O)NCc3ccccc3)cc2)cc(OC)c1OC` it was 87%; in that of `COC(=O)c1cc(O)cc(O)c1`, 104%; in that of `COc1cc(C(=O)Oc2ccccc2)cc(OC)c1OC`, 108%.
Consider `COc1cc(C(=O)N2c3ccccc3CC2C)cc(OC)c1OC` (stereo not drawn), for which the cell viability was 91.9%.
For `CCOC(=O)/C=C1\NC(C)(C)Cc2cc3c(cc21)OCCO3`, the cell viability came out at 89.5%.
For the molecule `O=c1cc(-c2ccccc2Br)oc2ccc(Cl)cc12`, the cell viability was found to be 110%.
In the case of `NC(=O)CC1CCCCN1` (stereo not drawn), the cell viability was determined as 126%.
Turning to `Cc1ccc2c(CN3CCN(Cc4ccc(Br)cc4F)CC3)cc(=O)oc2c1`, the cell viability was determined as 100%.
In the case of `COc1ccc(OCc2cc(C=O)ccc2OC)cc1` it was 107%.
In the case of `CCCCc1ccc(NC(=O)c2cc(OC)c(OC)c(OC)c2)cc1` it was 49.6%; in that of `O=C(/C=C/c1ccc(NC(=O)c2cc(NC(=O)C(c3ccccc3)c3ccccc3)cc(NC(=O)C(c3ccccc3)c3ccccc3)c2)cc1)c1ccccc1`, 94.6%.
Consider `O=C(O)c1ccccc1-c1c2ccc(=O)c(Br)c-2oc2c(Br)c(O)ccc12`, for which the cell viability was found to be 103%.
To `COc1ccc2[nH]cc(CCNC(=O)c3nn(-c4ccccc4)nc3C)c2c1` belongs 107%; to `O=C(/C=C/c1ccccc1)c1ccc(O)cc1O`, 96.7%.
To `COc1ccc(/C=C/C(=O)c2ccccc2)cc1COc1ccc(Cl)cc1` belongs 106%.
In the case of `O=C1C[C@H](n2nc(-c3ccccc3Br)oc2=S)[C@H]2CO[C@@H]1O2` it was 55.5%.
For the molecule `Cc1ccccc1-c1cc(=O)c2cc(Br)ccc2o1`, the cell viability worked out at 106%.
Take `Cn1c(=O)c2ccccc2n(CC(=O)N2CCc3ccccc3C2)c1=O`: the cell viability was 107%.
Consider `O=C(/C=C/c1ccc(O)cc1)c1ccc(O)cc1O`, for which the cell viability is 102%.
As to `COc1cc(C(=O)/C=C2\C(=O)Nc3ccccc32)cc(OC)c1OC`, the cell viability amounted to 21.6%.
In the case of `CN1CCN(Cc2c(O)ccc3cc(-c4nc5ccccc5s4)c(=O)oc23)CC1` it was 101%.
To `COc1cc(O)c(C(=O)/C=C/c2ccco2)c(OC)c1` belongs 112%; to `CC(C)COc1ccc(C(=O)N/C(=C\c2ccccc2)C(=O)NCCNC(=O)/C(=C\c2ccccc2)NC(=O)c2ccc(OCC(C)C)cc2)cc1`, 103%.
Consider `Cc1ccc2[nH]c(C)c(CCNS(=O)(=O)c3ccc4c(c3)OCCO4)c2c1`, for which the cell viability worked out at 99.4%.
On to `CCC1C/C(=C\c2ccc(OC)cc2)C(=O)/C(=C/c2ccc(OC)cc2)C1` (stereo not drawn), for which the cell viability was 12.8%.
In the case of `COc1ccc(-c2cc(=O)c3cc(O)ccc3o2)cc1` it was 71.1%.
As for `Cn1c(=O)c2c(nc3n2CC(C24CC5CC(CC(C5)C2)C4)=NN3CCO)n(C)c1=O`, the cell viability came to 106%.
In the case of `Cc1ccc(/C=C2\Oc3cc(O)ccc3C2=O)cc1` it was 98.7%; in that of `O=C(N/N=C/c1cc(N=Nc2cccc3ccccc23)ccc1O)c1ccc2c(c1)OCO2`, 64.5%; in that of `Cc1ccc(NC(=O)CSc2nc3c(=O)[nH]cnc3n2CC2CCCO2)c(Cl)c1` (stereo not drawn), 98.7%.
For `Cc1[nH]c2ccc(Br)cc2c1CCNC(=O)c1cccs1`, the cell viability was determined as 100%.
To `COc1ccc(OC)c2c(C)cc(SCC(=O)c3ccc4c(c3)OCCO4)nc12` belongs 101%; to `COc1ccc(/C=C/C(=O)c2ccccc2)cc1COc1ccc(NC(C)=O)cc1`, 40%; to `CCc1ccc(C2C(C#N)=C(N)Oc3cc(O)ccc32)cc1` (stereo not drawn), 110%.
To `COc1cc(C(=O)Nc2ccccc2C(=O)NCc2ccccc2)cc(OC)c1OC` belongs 85.2%.
In the case of `CCOC(=O)c1c(CC(C#N)(c2ccccc2)c2ccccc2)n(C)c2cc(Br)c(OC)cc12` it was 17.7%.
On to `O=C(OCC1CCCN2CCCCC12)c1ccccc1O` (stereo not drawn), for which the cell viability is 96.9%.
For the molecule `O=c1c(O)c(-c2ccc(F)cc2)oc2cc(Cl)ccc12`, the cell viability is 100%.
Take `CNC(=O)c1ccccc1NC(=O)C(=O)c1c[nH]c2ccccc12`: the cell viability amounted to 111%.
In the case of `COc1ccc(C(=O)N2CCN(Cc3cc(=O)oc4cc(C)ccc34)CC2)c(OC)c1` it was 93%; in that of `COc1cc(C2C(C#N)=C(N)Oc3cc(N)ccc32)cc(OC)c1OC` (stereo not drawn), 13.5%.
For `CCc1ccc(-c2cc(-c3cc(OC)c(OC)c(OC)c3)[nH]c(=O)c2C#N)cc1`, the cell viability stood at 96.9%.
On to `CC(=O)OC1CC(n2cc(C)c(=O)[nH]c2=O)OC1CO` (stereo not drawn), for which the cell viability worked out at 98.2%.
In the case of `CCOc1ccccc1C(=O)NCCc1c(C)[nH]c2ccccc12` it was 105%; in that of `COc1cccc(NC(=O)Cn2c(=O)cc(C(=O)N3CCCC3)c3ccccc32)c1`, 102%.
With `CCOC(=O)c1ccc2nc3c(=O)[nH]c(=O)nc-3n(CCc3ccc(OC)c(OC)c3)c2c1`, the cell viability was determined as 99.7%.
Take `CCc1ccc2oc(=O)cc(CN3CCN(Cc4nc(-c5ccc(C)cc5)oc4C)CC3)c2c1`: the cell viability stood at 96.3%.
To `O=c1cc(O)c2cc(Cl)ccc2o1` belongs 101%; to `COc1cc(C(=O)Nc2ccccc2C(=O)Nc2ccccc2)cc(OC)c1OC`, 36%.
To `CC(C)c1ccc(NC(=O)Cn2c(=O)cc(C(=O)N3CCc4ccccc4C3)c3ccccc32)cc1` belongs 97.1%; to `N#CC1=C(N)Oc2cc(O)ccc2C1c1cccc(C(F)(F)F)c1` (stereo not drawn), 22.1%.
On to `COc1ccc2c(c1)c(CC(=O)NCCSc1ccccc1)c(C)n2C(=O)c1ccc(Cl)cc1`, for which the cell viability amounted to 98.5%.
To `Cc1[nH]c2ccccc2c1CCNC(=O)c1ccc(=O)[nH]c1` belongs 96.3%; to `COc1cc(C(=O)Nc2ccc(C(F)(F)F)cc2)cc(OC)c1OC`, 93.8%.
With `COc1ccc(C=O)cc1COc1ccc2c(c1)CCC2`, the cell viability is 47.2%.
In the case of `CCOC(=O)c1c(C)n(-c2ccccc2)c2cc(Br)c(OC)cc12` it was 110%; in that of `CCOC(=O)C1=C(C)N(C)C(=O)NC1c1cc(Br)c(O)c(OC)c1` (stereo not drawn), 116%.
For the molecule `Cc1ccc(-n2c(SCc3ccccc3F)nc3c(=O)[nH]cnc32)cc1`, the cell viability came out at 95.2%.
Regarding `O=C(/C=C/c1ccc([N+](=O)[O-])cc1)c1cccc2ccccc12`, the cell viability was 32.8%.
To `COC(=O)C1=C(C)NC2=C(C(=O)CCC2)C1c1cc(OC)c(OC)c(OC)c1` (stereo not drawn) belongs 94.9%; to `COC(=O)c1ccc(NC(=O)c2cc(OC)c(OC)c(OC)c2)cc1`, 23.1%; to `CCOc1cc(/C=C2\Oc3ccc(C(=O)OC)cc3C2=O)ccc1O`, 16.8%.
